Records with an inconclusive call do not appear. The source made the active and inactive calls. The calls were made as follows: active = hit-call score of the fitted dose curve at least 0.9, where 1 is the maximum; inconclusive = response in the unintended direction; inactive = score below 0.9.
Assay: ATG_M_06_EcoTox2: Attagene TRANS-FACTORIAL EcoTox-2 HepG2 Assay for M06 Transcription Factor (Internal Marker)
Protocol: ATG_EcoTox2 is a cell-based, multiplexed assay created by modifying the existing Attagene TRANS-FACTORIAL system to include a panel of nuclear receptors from some or all the following species: human (Homo sapiens), african clawed frog (Xenopus laevis), rainbow trout (Oncorhynchus mykiss), japanese medaka (Oryzias latipes), and zebrafish (Danio rerio). The ECOTOX2-FACTORIAL format uses HepG2, a human liver cell line, with measurements taken at 24 hours after chemical dosing in a 24-well plate. ATG_M_06_EcoTox2 is one of 29 assay components calculated in the ATG_EcoTox2 assay. It is designed to make measurements of mRNA induction, a form of inducible reporter, as detected with fluorescence intensity signals by Reverse transcription polymerase chain reaction (RT-PCR) and Capillary electrophoresis technology.The assay endpoint ATG_M_06_EcoTox2 was analyzed in the positive analysis fitting direction relative to DMSO as the negative control and baseline of activity. Using a type of inducible reporter, measures of mRNA for gain-of-signal activity can be used to understand the background control at the transcription factor-level as they relate to the gene. Furthermore, this assay endpoint can be referred to as a secondary readout, because this assay has produced multiple assay endpoints where this one serves a background control function. To generalize the intended target to other relatable targets, this assay endpoint is annotated to the background measurement intended target family, where the subfamily is internal marker.
Human liver HepG2 cells are transiently transfected with multiple reporter transcription units (MRTUs) in 6-well plates using FuGene 6 reagent (Roche; 3 ml FuGene/1 mg DNA). The MRTU constructs are regulated by a cis-regulating element (promoter). Each RTU expresses a GAL4-UAS that regulates the transcription of a nearby target reporter gene sequence. A major difference between the CIS and TRANS system is that in CIS activities of endogenous TFs are measured, whereas the TRANS assay evaluates changes in activities of exogenous, chimeric NR-Gal4 proteins. […] At the end of 24 hour incubation, total RNA was isolated using TriZol reagent (Invitrogen). The isolated RNA is then reverse-transcribed using oligo(dT) primer and Mo-MLV reverse transcriptase (Invitrogen) with DNAse I (Ambion) treatment for 30 min. The one-tenth of the produced cDNA was amplified by PCR using Taq DNA polymerase (Invitrogen) and two reporter sequence-specific primers. The PCR products were fluorescently labeled by primer extension with 6-arboxyfluorescein (6-FAM) 5'-labeled reporter sequence-specific primer (2 min at 95 C, 20 s at 68 C and 10 min at 72 C) and these products were digested with 5U of HpaI (New England Biolabs) for 2h at 37 C. The fragments were purified using Qiaquick PCR columns (Qiagen), analyzed on an ABI 3130xL genetic analyzer (Applied Biosystems) with peak positions identified by using a set of X-rhodamine (ROX)-labeled MapMarker1000 molecular weight standards (BioVentures). The raw capillary electrophoresis data was processed using Attagraph software (Attagene).

SMILES | outcome
C=C(c1ccc(C(=O)O)cc1)c1cc2c(cc1C)C(C)(C)CCC2(C)C | inactive
Cc1c(C)c2c(c(C)c1O)CCC(C)(COc1ccc(CC3SC(=O)NC3=O)cc1)O2 (stereo unspecified) | inactive
CC(C)OC(=O)C(C)(C)Oc1ccc(C(=O)c2ccc(Cl)cc2)cc1 | inactive
C[C@]12C=CC(=O)C=C1CC[C@@H]1[C@@H]2C(=O)C[C@@]2(C)[C@H]1CC[C@]2(O)C(=O)CO | inactive
CC(C)(Oc1ccc(C2CC2(Cl)Cl)cc1)C(=O)O (stereo unspecified) | inactive
CN(CCOc1ccc(CC2SC(=O)NC2=O)cc1)c1ccccn1 (stereo unspecified) | inactive
Cc1cccc(Nc2cc(Cl)nc(SCC(=O)O)n2)c1C | inactive
CC(c1cc2ccccc2s1)N(O)C(N)=O (stereo unspecified) | inactive
Cc1nc(-c2ccc(C(F)(F)F)cc2)sc1C(=O)NCc1ccc(OC(C)(C)C(=O)O)cc1 | inactive
CC(C)(Oc1ccc(CCNC(=O)c2ccc(Cl)cc2)cc1)C(=O)O | inactive
CC(C)(Oc1ccc(Cl)cc1)C(=O)O | inactive
